The record followed here is PubChem BioAssay (Tox21).

Structures are written as SMILES. “And” between values parts separate entries of the source, which are not always exact repeats. Equal entries are not always repeated. Records with an inconclusive call do not appear. More than one record can exist for a structure, and the calls need not agree. The source made the active and inactive calls. Unless noted, calls follow the shape of the dose curve; as a rule, active = well fitted curve in the direction sought with a large enough effect in the repeat runs; inconclusive = weak or mixed curves; inactive = no such curve, though single readings can be large; an effect the other way counts as inactive or inconclusive.

Assay [1] can be described thus: qHTS assay to test for compound auto fluorescence at 535 nm (green) in HEK293 cells (AID 720680). Also: potency is read from the fitted curve at half-maximal effect.
Assay [2] in a line: qHTS assay to test for compound auto fluorescence at 460 nm (blue) in HEK293 cell free culture (AID 720681). In short, it runs like this:
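Compounds were added to cell-free DMEM with 10% FBS and fluorescence read directly. The blue channel used 405 nm excitation and 460 nm emission, with triamterene as the reference fluorophore.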

Assay [3] is described as follows: qHTS assay to test for compound auto fluorescence at 535 nm (green) in HEK293 cell free culture (AID 720682). Also: potency is read from the fitted curve at half-maximal effect. A digest of the protocol: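 Cell-free medium (DMEM, 10% FBS) receives compound or DMSO by pintool. Plate read directly at Ex 485/Em 535 nm. Signal converted to fluorescein equivalency.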
A short description of assay [4]: qHTS assay to test for compound auto fluorescence at 590 nm (red) in HEK293 cell free culture (AID 720683). Also: potency is read from the fitted curve at half-maximal effect. A digest of the protocol:
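Cell-free wells of DMEM with 10% FBS received compound, and intrinsic fluorescence was read at excitation/emission 540/590 nm. Values expressed as equivalence to Rose Bengal sodium.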

The nature of assay [5]: qHTS assay to test for compound auto fluorescence at 590 nm (red) in HepG2 cell free culture (AID 720684). Also: potency is read from the fitted curve at half-maximal effect. In short, it runs like this: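 Auto fluorescence equivalency versus Rose Bengal sodium, red channel Ex/Em 540/590 nm; compounds in cell-free MEM/10% FBS; DMSO vehicle control.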
Assay [6] is described as follows: qHTS assay to test for compound auto fluorescence at 535 nm (green) in HepG2 cell free culture (AID 720686). Also: potency is read from the fitted curve at half-maximal effect.
A short description of assay [7]: qHTS assay to test for compound auto fluorescence at 460 nm (blue) in HepG2 cells (AID 720687). In short, it runs like this:
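HepG2 cells in MEM with 10% FBS, attached overnight at 37 C, were exposed to compound or DMSO for 1 hr at 37 C, 5% CO2. Blue fluorescence was read at 405/460 nm, with triamterene as reference fluorophore.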

Assay [8] can be described thus: qHTS assay to identify small molecule antagonists of the glucocorticoid receptor (GR) signaling pathway - cell viability counter screen (AID 720693). Also: nearly all actives have a fitted effect of over 55% in size. Also: potency is read from the fitted curve at half-maximal effect.
The nature of assay [9]: qHTS assay for identifying genotoxic compounds that show differential cytotoxicity against isogenic chicken DT40 cell lines with known DNA damage response pathways - wild type cell line (AID 743012). Also: nearly all actives have a fitted effect of over 60% in size. Also: potency is read from the fitted curve at half-maximal effect. A digest of the protocol:
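Viability of DNA repair-proficient chicken DT40 cells was assessed by CellTiter-Glo luminescence following 40 h compound exposure at 37 C/5% CO2.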

Assay [10] can be described thus: qHTS assay for identifying genotoxic compounds that show differential cytotoxicity against isogenic chicken DT40 cell lines with known DNA damage response pathways - Rev3 mutant cell line (AID 743014). Also: nearly all actives have a fitted effect of over 55% in size. Also: potency is read from the fitted curve at half-maximal effect.
A short description of assay [11]: qHTS assay for identifying genotoxic compounds that show differential cytotoxicity against isogenic chicken DT40 cell lines with known DNA damage response pathways - Rad54/Ku70 mutant cell line (AID 743015). Also: nearly all actives have a fitted effect of over 60% in size. Also: potency is read from the fitted curve at half-maximal effect.
Assay [12] in a line: qHTS assay to identify small molecule antagonists of the androgen receptor (AR) signaling pathway - cell viability counter screen (AID 743033; also: nearly all actives have a fitted effect of over 45% in size; also: potency is read from the fitted curve at half-maximal effect).
Assay [13] is described as follows: qHTS assay to identify small molecule antagonists of the androgen receptor (AR) signaling pathway using the MDA cell line - cell viability counter screen (AID 743041; also: nearly all actives have a fitted effect of over 45% in size; also: potency is read from the fitted curve at half-maximal effect). A digest of the protocol: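 Compound exposure lasted 16 h at 37C in MDA-kb2 AR-luc cells stimulated with R1881. Protease-based CellTiter-Fluor reagent was applied for the final 30 min and fluorescence measured.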

Assay [14] can be described thus: qHTS assay to test for compound auto fluorescence at 460 nm (blue) in HepG2 cell free culture (AID 720685). In short, it runs like this: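 Cell-free plates of MEM plus 10% FBS received 23 nL compound or DMSO vehicle; blue-channel (405/460 nm) intensity scored against triamterene as reference fluorophore.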
Assay [15] has as its target Glucocorticoid receptor (Homo sapiens) (UniProt P04150). The assay can be described thus: qHTS assay to identify small molecule agonists of the glucocorticoid receptor (GR) signaling pathway (AID 720691; active = well fitted activation curve with a large enough effect in the signal ratio in the repeat runs, not every such curve was filed as active; the % refers to the signal ratio). A digest of the protocol:
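Compounds in DMSO, alongside positive controls, were added to GR-bla HeLa reporter cells and incubated 18 h at 37 C; GRE-driven beta-lactamase was detected by fluorescence after 2 h with FRET substrate at room temperature.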

The target is the same in assay [16]. The experiment in a line: qHTS assay to identify small molecule antagonists of the glucocorticoid receptor (GR) signaling pathway (AID 720692; active = well fitted inhibition curve with a large enough effect in the signal ratio in the repeat runs, not every such curve was filed as active; the % refers to the signal ratio). In short, it runs like this:
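In a 1536-well cell format, compounds were added 4 h after seeding GR-bla HeLa cells, together with dexamethasone at 5 nM final; reporter activity was measured by FRET-substrate fluorescence following 18 h at 37 C.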

The target in assay [17] is Androgen receptor (Homo sapiens) (UniProt P10275). The assay can be described thus: qHTS assay to identify small molecule antagonists of the androgen receptor (AR) signaling pathway (AID 743035; active = well fitted inhibition curve with a large enough effect in the signal ratio in the repeat runs, not every such curve was filed as active; the % refers to the signal ratio). In short, it runs like this:
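Reporter HEK293 cells were exposed to compounds and R1881 overnight (16 h, 37C); beta-lactamase activity was then quantified by FRET fluorescence.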

Assay [18] shares this target. The assay can be described thus: qHTS assay to identify small molecule agonists of the androgen receptor (AR) signaling pathway (AID 743036; active = well fitted activation curve with a large enough effect in the signal ratio in the repeat runs, with a control signal flat, not every such curve was filed as active; the % refers to the signal ratio). A digest of the protocol: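 AR-bla HEK293 cells, 2,000/well; 4 h preincubation 37C/5% CO2; compound (DMSO) 16 h at 37C; LiveBLAzer B/G FRET substrate 2 h RT; fluorescence intensity read-out.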
For assay [19] the target is unchanged. The assay can be described thus: qHTS assay to identify small molecule agonists of the androgen receptor (AR) signaling pathway using the MDA cell line (AID 743040; also: nearly all actives have a fitted effect of over 20% in size). In short, it runs like this: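 Testing was done with the MDA-kb2 AR-luc line, a human breast carcinoma stably transfected with MMTV-luciferase containing AR and GR response elements. Cells were exposed 16 h at 37C before ONE-Glo luminescence detection.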

For assay [20] the target is unchanged. The assay can be described thus: qHTS assay to identify small molecule antagonists of the androgen receptor (AR) signaling pathway using the MDA cell line (AID 743042; also: nearly all actives have a fitted effect of over 55% in size). A digest of the protocol:
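MDA-kb2 breast carcinoma cells carrying MMTV-luciferase (AR/GR responsive) were co-treated with compounds and the agonist R1881 for 16 h at 37C. Inhibition read as ONE-Glo luminescence; CellTiter-Fluor fluorescence measured in parallel for cytotoxicity.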
Tags tell the direction and shape of the fitted curve or compound fluorescence and quenching.

Chain of Androgen receptor (Homo sapiens) (P10275 whole entry, looked up): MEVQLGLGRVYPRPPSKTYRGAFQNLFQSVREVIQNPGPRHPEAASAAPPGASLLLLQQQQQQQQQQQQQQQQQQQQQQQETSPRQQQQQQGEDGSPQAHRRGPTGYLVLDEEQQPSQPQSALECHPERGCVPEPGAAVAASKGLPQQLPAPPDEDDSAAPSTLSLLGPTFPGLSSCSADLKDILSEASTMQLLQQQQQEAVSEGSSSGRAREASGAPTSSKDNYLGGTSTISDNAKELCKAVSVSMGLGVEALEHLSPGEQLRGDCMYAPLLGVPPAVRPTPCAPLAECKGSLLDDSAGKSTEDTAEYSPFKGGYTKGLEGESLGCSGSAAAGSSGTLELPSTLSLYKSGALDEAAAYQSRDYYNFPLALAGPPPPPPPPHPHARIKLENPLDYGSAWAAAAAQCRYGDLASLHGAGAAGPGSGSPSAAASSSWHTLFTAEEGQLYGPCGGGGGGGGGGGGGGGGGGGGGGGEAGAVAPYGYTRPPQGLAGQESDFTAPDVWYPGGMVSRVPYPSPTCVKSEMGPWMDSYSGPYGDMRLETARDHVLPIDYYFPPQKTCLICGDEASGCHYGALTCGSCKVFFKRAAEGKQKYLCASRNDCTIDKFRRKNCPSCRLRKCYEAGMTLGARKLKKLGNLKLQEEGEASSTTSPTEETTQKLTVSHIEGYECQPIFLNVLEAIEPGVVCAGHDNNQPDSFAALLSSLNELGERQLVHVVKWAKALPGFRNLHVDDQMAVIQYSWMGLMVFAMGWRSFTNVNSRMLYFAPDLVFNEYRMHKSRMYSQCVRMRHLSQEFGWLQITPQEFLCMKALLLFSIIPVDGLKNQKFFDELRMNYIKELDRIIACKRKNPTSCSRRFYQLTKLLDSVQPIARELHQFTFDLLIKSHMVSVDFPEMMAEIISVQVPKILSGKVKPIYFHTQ
Chain of Glucocorticoid receptor (Homo sapiens) (P04150 whole entry, looked up): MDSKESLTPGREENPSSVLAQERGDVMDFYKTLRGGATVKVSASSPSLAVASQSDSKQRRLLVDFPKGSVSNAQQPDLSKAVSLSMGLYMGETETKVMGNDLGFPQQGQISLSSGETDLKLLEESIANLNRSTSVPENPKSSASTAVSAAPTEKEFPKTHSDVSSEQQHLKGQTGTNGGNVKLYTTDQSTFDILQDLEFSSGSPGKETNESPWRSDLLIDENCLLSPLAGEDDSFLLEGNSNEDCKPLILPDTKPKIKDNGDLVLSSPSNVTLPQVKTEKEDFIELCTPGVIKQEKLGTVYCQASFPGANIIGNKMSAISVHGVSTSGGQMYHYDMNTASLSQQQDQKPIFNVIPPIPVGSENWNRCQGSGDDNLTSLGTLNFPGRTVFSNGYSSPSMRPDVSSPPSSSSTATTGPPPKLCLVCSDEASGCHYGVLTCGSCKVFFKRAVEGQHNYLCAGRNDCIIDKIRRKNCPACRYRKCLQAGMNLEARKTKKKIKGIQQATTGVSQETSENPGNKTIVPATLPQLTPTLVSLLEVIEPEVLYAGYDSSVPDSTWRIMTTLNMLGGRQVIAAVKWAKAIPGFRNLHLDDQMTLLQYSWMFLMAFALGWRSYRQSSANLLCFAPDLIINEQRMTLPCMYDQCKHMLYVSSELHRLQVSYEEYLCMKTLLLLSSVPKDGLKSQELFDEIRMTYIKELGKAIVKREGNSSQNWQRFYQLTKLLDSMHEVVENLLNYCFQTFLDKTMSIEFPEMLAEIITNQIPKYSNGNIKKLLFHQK

Regarding `C=CCc1ccc(O)c(OC)c1`, the Potency entry in assay [1], in assay [2], in assay [3], in [4], in assay [5] and in [6] was “inactive” each time. In addition, the Potency entry in assay [7], in assay [8], in [9], in [10], in [11] and in assay [12] was “inactive” each time. Also, the Potency entry in assay [13] was “inactive”.

On to `Cc1cc(C)nc(NS(=O)(=O)c2ccc(N)cc2)n1`, for which the Potency entry in [1], in assay [2], in assay [3], in [4], in [14] and in [6] was “inactive” each time. Also, the Potency entry in [7], in assay [15], in assay [16], in assay [8], in assay [9] and in assay [10] was “inactive” throughout. In addition, the Potency entry in [11], in [12] and in assay [13] was “inactive” in each case.

In the case of `NS(=O)(=O)O`, the Potency entry in assay [1], in [2], in assay [3], in assay [4], in [14] and in assay [6] was “inactive” throughout. The Potency result in [7], in assay [15], in assay [16], in assay [8], in assay [9] and in [10] was “inactive” each time. Besides, the Potency result in assay [11], in [12] and in assay [13] was “inactive” in each case.

With `O=C1OC2(c3ccccc31)c1cc(Br)c(O)c(Br)c1Oc1c2cc(Br)c(O)c1Br`, the Potency in [1] was 11.2 µM [fluorescent] (active) and 28.2 µM [fluorescent] (active); in [3], 11.2 µM [fluorescent] (active) and 17.8 µM [fluorescent] (active); in [4], 4.47 µM [fluorescent] (active) and 3.55 µM [fluorescent] (active); in [5], 3.16 µM [fluorescent] (active) and 2.82 µM [fluorescent] (active) and 2.51 µM [fluorescent] (active); in assay [6] it was 10 µM [fluorescent] (active) and 20 µM [fluorescent] (active); in assay [13], 11.9 µM (active) and 7.81 µM (active) and 17.7 µM (active). The Potency result in assay [2], in assay [7], in assay [8], in assay [9], in assay [11] and in assay [12] was “inactive” each time.

As to `CC1(C)S[C@@H]2[C@H](NC(=O)[C@H](N)c3ccccc3)C(=O)N2[C@H]1C(=O)O`, the Potency result in assay [1], in assay [2], in [3], in [4], in assay [5] and in assay [6] was “inactive” throughout. The Potency entry in assay [7], in assay [8], in assay [9], in assay [10], in assay [11] and in assay [12] was “inactive” each time. Also, the Potency entry in assay [13] is “inactive”.

On to `CCCCCCCCCCCCCCCC[N+](C)(C)Cc1ccccc1`, for which the Potency result in [1], in [2], in assay [3], in assay [4], in assay [5] and in [6] was “inactive” in each case. Further, the Potency entry in assay [7] was “inactive”. In addition, the Potency is 21.3 µM (active) and 22.6 µM (active) and 35.3 µM (active) in assay [8]; 596 nM (active) and 794 nM (active) and 350 nM (active) in assay [9]; 750 nM (active) and 631 nM (active) and 783 nM (active) in assay [10]; 668 nM (active) and 891 nM (active) and 1.39 µM (active) in assay [11]; 16.9 µM (active) and 17.9 µM (active) and 17.7 µM (active) in [12]; 35.5 µM (active) and 27.8 µM (active) in assay [13].

For the molecule `CCCCOC(=O)c1ccc(O)cc1`, the Potency result in assay [1], in assay [2], in [3], in [4], in assay [14] and in assay [6] was “inactive” throughout. Further, the Potency result in assay [7], in assay [15], in [16], in assay [8], in assay [9] and in assay [12] was “inactive” each time. The Potency entry in [17], in assay [13] and in assay [20] was “inactive” in each case. For the same molecule, the Potency result in [10] is “inactive and 61.1 µM (active)”; in [11] it was “inactive and 61.1 µM (active)”. Also, the call in assay [18] and in assay [19] was inactive.
